This passage reports Inhibition results from ChEMBL document CHEMBL1157539, “Thousands of chemical starting points for antimalarial lead identification” (Nature, 2010).

In general, Inhibition refers to the relative decrease from the control value, in per cent.

Several values for one entry are separate records, joined by “and”; a condition that tells them apart may be missing. Identical values can stand only once.

What all share (assay type): functional
The test system of experiment [1] is Plasmodium falciparum. In words: GSK_TCMDC: Inhibition of Plasmodium falciparum 3D7 in whole red blood cells, using parasite LDH activity as an index of growth. Test compounds present at 2uM.
In experiment [2] the test system is Plasmodium falciparum. Briefly: GSK_TCMDC: Inhibition of Plasmodium falciparum Dd2 in whole red blood cells, using parasite LDH activity as an index of growth. Test compounds present at 2uM.
The next experiment relates to HepG2. Briefly: GSK_TCMDC: Percent inhibition of human HepG2 cell line. Test compounds present at 10uM.

In the case of `CC(C)(C)C1CCC(CC2=C(C(=O)O)c3ccccc3C2=O)CC1` (stereo not given), the Inhibition with Plasmodium falciparum [1] came out at 91%; with Plasmodium falciparum [2] it was 56%; with HepG2, 0%.

As for `C=C[C@H]1CN2CC[C@H]1C[C@H]2[C@H](O)c1ccnc2ccc(OC)cc12.Cl` [QUININE HYDROCHLORIDE], the Inhibition in the experiment on Plasmodium falciparum [1] is 99% and 100%; with Plasmodium falciparum [2] it was 79% and 99%; in the experiment with HepG2, 13% and 0%.

In the case of `COc1cc(CNCCCCCCNCc2cc(OC)cc3ccccc23)c2ccccc2c1.CS(=O)(=O)O`, the Inhibition with Plasmodium falciparum [1] turned out to be 100%; with Plasmodium falciparum [2], 94%; in the experiment on HepG2 it was 57%.

On to `COc1ccc(Cn2c(N3CCN(S(=O)(=O)c4ccc(OC)cc4)CC3)nc3c2c(=O)n(CC2CC2)c(=O)n3CC2CC2)cc1`, for which the Inhibition in the experiment on Plasmodium falciparum [1] worked out at 92%; in the experiment with Plasmodium falciparum [2] it was 39%; with HepG2, 0%.

As to `Cc1ccc([N+](=O)[O-])cc1NC(=O)N(CC(O)c1ccccc1)C1CCCCC1` (stereo not given), the Inhibition is on record as 100% with Plasmodium falciparum [1], 98% with Plasmodium falciparum [2] and 11% with HepG2.

For the molecule `COc1cc(N(Cc2ccc(F)cc2)C(=O)c2ccc(-c3ccccc3)cc2)ccc1OCCN1CCCC1.Cl`, the Inhibition in the experiment on Plasmodium falciparum [1] was 93%; in the experiment with Plasmodium falciparum [2] it was 4%; in the experiment with HepG2, 11%.

Take `N#Cc1ccc(N2CCN(Cc3cccc(-c4cccc(-c5nc6cc(F)ccc6[nH]5)c4)c3)CC2)nc1.O=C(O)C(F)(F)F`: the Inhibition with Plasmodium falciparum [1] worked out at 90%; in the experiment with Plasmodium falciparum [2], 52%; with HepG2, 26%.

With `COc1cc(NCCCNC(=O)c2cc3c(Cl)cc(Cl)cc3[nH]2)nc2ccccc12`, the Inhibition with Plasmodium falciparum [1] is on record as 100%; in the experiment on Plasmodium falciparum [2] it was 100%; in the experiment on HepG2, 96%.

As for `Nc1nc2c(ncn2OC[C@H]2COP(=O)([O-])CO2)c(=O)[nH]1.[Na+]`, the values for the Inhibition in the experiment with Plasmodium falciparum [1], in the experiment on Plasmodium falciparum [2] and in the experiment on HepG2 were 92%, 32% and 1%, respectively.

As to `N#Cc1ccc(-c2ccc(OCC(O)CN3CCCN(Cc4cccc(O)c4Cl)CC3)cc2)cc1` (stereo not given), the Inhibition stood at 98% in the experiment with Plasmodium falciparum [1], 66% in the experiment with Plasmodium falciparum [2] and 3% with HepG2.

With `CCCC(C(=O)OCCN(CC)CC)(c1ccc(Cl)cc1)c1ccc(Cl)cc1.Cl`, the Inhibition with Plasmodium falciparum [1] was 91%; with Plasmodium falciparum [2] it was 87%; with HepG2, 7%.

In the case of `Cc1cc(Nc2c(C(N)=O)cnc3cc(-c4ccoc4)ccc23)ccc1N1CCN(C)CC1.Cl`, the Inhibition with Plasmodium falciparum [1] is 100%; in the experiment with Plasmodium falciparum [2], 100%; in the experiment with HepG2, 7%.

As to `CCOC(=O)c1cc(C(=O)OC)c2ccccn12`, the Inhibition is on record as 97% in the experiment with Plasmodium falciparum [1], 2% in the experiment on Plasmodium falciparum [2] and 44% in the experiment with HepG2.

As for `Cc1cc(C(=O)Nc2ccc3c(c2)CCN3C2CCN(Cc3ccc(O)cc3)C2)no1` (stereo not given), the results for the Inhibition in the experiment on Plasmodium falciparum [1], in the experiment with Plasmodium falciparum [2] and in the experiment with HepG2 were 95%, 86% and 3%, respectively.

In the case of `N#Cc1cc(C(=O)c2cc(Cl)ccc2O)cn(-c2cc(Cl)cc(Cl)c2)c1=O`, the Inhibition was found to be 93% with Plasmodium falciparum [1], 32% in the experiment with Plasmodium falciparum [2] and 34% in the experiment with HepG2.

As for `COc1ccc(-n2ccnc2SCC(=O)Nc2cc(C(F)(F)F)ccc2Cl)c(OC)c1`, the Inhibition in the experiment on Plasmodium falciparum [1] turned out to be 98%; in the experiment on Plasmodium falciparum [2], 76%; with HepG2 it was 0%.

For the molecule `CC(C)(C)c1ccc(NC(=O)c2cccc(CN3CCCN(Cc4ccsc4)CC3)c2)cc1.O=C(O)C(F)(F)F`, the Inhibition in the experiment with Plasmodium falciparum [1] was 96%; with Plasmodium falciparum [2], 3%; in the experiment on HepG2, 33%.

`CS(=O)(=O)NCCCNCc1cccc(-c2cccc(-c3nc4cc(F)ccc4[nH]3)c2)c1.O=C(O)C(F)(F)F`: the Inhibition in the experiment with Plasmodium falciparum [1] was determined as 100%; in the experiment with Plasmodium falciparum [2], 5%; with HepG2, 4%.

As to `CN(C)CCCOc1ccc(CNCC(C)(C)c2nc(-c3ccc(Cl)c(O)c3)c(-c3ccncc3)[nH]2)cc1.Cl`, the Inhibition is listed as 100% in the experiment with Plasmodium falciparum [1], 58% in the experiment on Plasmodium falciparum [2] and 64% with HepG2.

In the case of `CCc1ccc(C(=O)NC(=O)c2ccccc2O)cc1`, the values for the Inhibition in the experiment with Plasmodium falciparum [1], in the experiment with Plasmodium falciparum [2] and in the experiment on HepG2 were 95%, 84% and 0%, respectively.

Regarding `CCN(CCCN1CCCCC1)c1cc(C)nc(Nc2cc(C)ccc2C)n1.O=C(O)C(F)(F)F`, the Inhibition with Plasmodium falciparum [1] came to 93%; in the experiment on Plasmodium falciparum [2] it was 42%; in the experiment on HepG2, 34%.

For the molecule `Cc1nnc2sc(-c3cccc(NC(=O)c4ccc(N5CCCCC5)c([N+](=O)[O-])c4)c3)nn12`, the Inhibition is given as 87% with Plasmodium falciparum [1], 20% in the experiment with Plasmodium falciparum [2] and 3% in the experiment on HepG2.

`O=C(NC1CCN(CCN2CCC(c3c[nH]c4ccccc34)CC2)CC1)c1ccc(-c2ccc(C(F)(F)F)cc2)cc1`: the Inhibition with Plasmodium falciparum [1] is listed as 99%; in the experiment with Plasmodium falciparum [2] it was 100%; in the experiment with HepG2, 100%.

Turning to `Nc1nc(N)c2c(Oc3cccc4ccccc34)cccc2n1`, the Inhibition in the experiment on Plasmodium falciparum [1] is 96%; with Plasmodium falciparum [2], 10%; in the experiment on HepG2, 42%.

As for `Cc1nc(-c2cccc(Nc3nccc(NCC(O)c4cccc(F)c4)n3)c2)cs1` (stereo not given), the Inhibition in the experiment with Plasmodium falciparum [1] came out at 98%; with Plasmodium falciparum [2], 59%; with HepG2, 39%.

As to `COc1ccc2ncc(F)c(CCN3CC[C@H](NCc4cc5c(s4)CCCN5)[C@H](O)C3)c2n1.Cl`, the Inhibition was 96% in the experiment with Plasmodium falciparum [1], 16% in the experiment on Plasmodium falciparum [2] and 2% in the experiment on HepG2.

As for `Cc1cc(CN2CC[C@H](NC(=O)c3ccc(Cl)c(Cl)c3)C2)ccc1OC1CCN(C)C1.O=C(O)C(F)(F)F` (stereo not given in full), the Inhibition in the experiment with Plasmodium falciparum [1] is given as 100%; in the experiment on Plasmodium falciparum [2], 24%; in the experiment with HepG2 it was 71%.

On to `COc1ccc(NC(=O)c2ccc3cc4ccccc4cc3c2)cc1N1CCN(C)CC1`, for which the results for the Inhibition in the experiment with Plasmodium falciparum [1], with Plasmodium falciparum [2] and in the experiment with HepG2 were 86%, 29% and 38%, respectively.

On to `O=C(Nc1cccc(-c2ccc(-c3nc4cc(C(F)(F)F)ccc4[nH]3)s2)c1)c1c[nH]cn1`, for which the results for the Inhibition in the experiment with Plasmodium falciparum [1], in the experiment on Plasmodium falciparum [2] and with HepG2 were 89%, 36% and 55%, respectively.

As for `CN(Cc1cccc(O)c1)C1CCN(c2cc(NC(=O)c3cccc(F)c3)ccn2)CC1.O=C(O)C(F)(F)F`, the values for the Inhibition with Plasmodium falciparum [1], in the experiment with Plasmodium falciparum [2] and in the experiment on HepG2 were 98%, 37% and 0%, respectively.
